# Test results: ChEMBL document CHEMBL3433997, “St. Jude Leishmania screening dataset” (2016)
# Legend:
# Assay type in all cases: functional
# [1] = target: Solute carrier family 2, facilitated glucose transporter member 1 (Homo sapiens) (UniProt P11166); assay: ST_JUDE_LEISH: Cytotoxicity at 2uM final concentration against transgenic Leishmania Mexicana promastigotes LmGLUT1 that are glucose transport deficient and complemented with the human glucose transporter GLUT1. Activity is measured by DNA content using SYBR green in vitro
# Solute carrier family 2, facilitated glucose transporter member 1 (Homo sapiens), sequence (P11166 whole entry): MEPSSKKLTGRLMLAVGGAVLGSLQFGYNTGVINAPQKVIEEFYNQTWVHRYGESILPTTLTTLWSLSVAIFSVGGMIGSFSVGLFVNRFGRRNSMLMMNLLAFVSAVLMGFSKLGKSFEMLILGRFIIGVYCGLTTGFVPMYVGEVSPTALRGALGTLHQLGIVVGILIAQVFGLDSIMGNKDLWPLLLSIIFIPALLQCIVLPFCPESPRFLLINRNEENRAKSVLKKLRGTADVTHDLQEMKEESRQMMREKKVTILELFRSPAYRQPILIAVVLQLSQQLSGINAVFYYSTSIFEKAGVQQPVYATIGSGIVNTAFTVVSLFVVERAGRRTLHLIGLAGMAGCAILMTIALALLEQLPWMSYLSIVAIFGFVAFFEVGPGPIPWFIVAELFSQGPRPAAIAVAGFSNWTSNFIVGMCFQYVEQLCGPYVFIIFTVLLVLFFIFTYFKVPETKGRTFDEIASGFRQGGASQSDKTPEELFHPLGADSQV
# [2] = target: Hexose transporter 1 (Plasmodium falciparum) (UniProt O97467); assay: ST_JUDE_LEISH: Cytotoxicity at 2uM final concentration against transgenic Leishmania Mexicana promastigotes LmPfHT that are glucose transport deficient and complemented with the Plasmodium falciparum hexose transporter. Activity is measured by DNA content using SYBR green in vitro
# [3] = target: Glucose transporter (Leishmania mexicana) (UniProt O61059); assay: ST_JUDE_LEISH: Cytotoxicity at 2uM final concentration against transgenic Leishmania Mexicana promastigotes LmGT2 that are glucose transport deficient and complemented with the L. Mexicana glucose transporter 2. Activity is measured by DNA content using SYBR green in vitro
SMILES,inhibition [1] [%],inhibition [2] [%],inhibition [3] [%]
COc1ccc(C2CC(c3cccs3)=NN2C(=O)CNc2cccc(C#N)c2)cc1OC (stereo not drawn),7.28,14.4,2.41
CCCCc1ccc(-c2nc(NC(=O)Nc3[nH]c(-c4ccccc4)nc3C(=O)OCC)c(C(=O)OCC)[nH]2)cc1,3.65,0.82,-0.95
O=C(NC1CCCc2ccccc21)C1CCCN(C(=O)c2ccc(O)c(-c3ccc(Cl)c(Cl)c3)c2)C1 (stereo not drawn),1.28,2.04,2.38
Cn1cc(C(=O)Nc2cccc(-c3cccc(-c4nc5cc(F)ccc5[nH]4)c3)c2)n(C)c1=O,8.03,5.98,5.83
Cc1[nH]c(C)c(-c2ccc(CCc3ccc(F)cc3F)cc2)c(=O)c1Br,-0.51,-1.51,-2.17
CCCCCCCC1CCN(C[C@H](O)c2ccnc3ccc(OC)cc23)CC1,2.75,0.96,2.08
O=c1cc(NCCCNCc2sc(Br)c(Br)c2Br)[nH]c2ccccc12,10.5,9.87,10.4
Cc1ccc(-c2nc3cc(C(=O)NC4CCN(Cc5ccccc5)CC4)ccc3[nH]2)cc1,6.09,2.07,0.96
O=C(/C=C/c1ccc(Cl)c(Cl)c1)NCCCCCN1CCC(NC(=O)Nc2cc(Cl)nc(Cl)c2)CC1,1.28,-0.18,0.44
COc1c(C2CCN(CCCCNC(=O)c3cc(-c4ccc(Cl)cc4)oc3C)CC2)ccc2c1CCCC2,9.04,9.78,5.26
Cc1noc(C)c1-c1ccc2c(Nc3ccc([N+](=O)[O-])cc3)c(C(N)=O)cnc2c1,-0.67,-0.09,-0.76
Cc1noc(C)c1C(=O)N1CCc2cc3nccc(N4CCN5CCC[C@H]5C4)c3cc21,0.08,1.27,-0.53
CCOCc1cnc(C)nc1NCC(=O)c1c(C)[nH]c2cc(C)ccc12,-0.21,-0.79,-0.44
Cn1nc(C(F)(F)F)c(-c2ccc(Br)cc2)c1NC(=O)Nc1ccc(F)cc1F,1.12,1.19,1.25
CCCCCCOc1ccc(N2C(N)=NC(N)=NC2(C)C)cc1,1.45,1.46,0.46
COC(=O)c1cccc(CN(CCC(O)(C(F)(F)F)C(F)(F)F)C(=O)CC2CCCC2)c1,3.39,1.44,1.91
Cc1ccc(NC(=O)c2cc(S(=O)(=O)NC(C)(C)C)ccc2C)nc1,0.04,0.34,2.32
N#Cc1ccc(/C=C/C(=O)NCCCCCN2CCN(C(=O)Nc3ccc(Cl)c(C(F)(F)F)c3)CC2)cc1,5.8,4.08,1.97
O=C(/C=C/c1ccc(Cl)c(Cl)c1)NCCCCCN1CCC(C(=O)Nc2ccc3c(c2)OCO3)CC1,6.29,5.08,5.17
CC1(C)CCC(=Cc2ccc(Cl)cc2)CC1(O)Cn1ccnc1 (stereo not drawn),11.7,6.85,3.82
N#Cc1ccc(N/C(=N\c2ccccc2Br)N(C2CCCCC2)C2CCCCC2)c(O)c1,6.11,4.65,5.56
Cc1ccc(C(C(=O)Nc2ccc(N3CCNCC3)c(Cl)c2)c2ccccc2)cc1 (stereo not drawn),4.78,0.84,1.72
CC1(C)N=C(NC(=O)Nc2ccc([N+](=O)[O-])cc2)N=C(N)N1OCc1cccc2ccccc12,2.41,4.36,5.77
O=C(Cc1cccc(O)c1)NCC(Cc1ccc(O)cc1)c1ccccc1 (stereo not drawn),0.64,-0.06,0.22

SMILES,inhibition [1] [%],inhibition [2] [%],inhibition [3] [%]
Cc1cc(N[C@@H](Cc2ccccc2)C(=O)NCc2cccc(F)c2)nc(Nc2ccccc2)n1,6.85,7.5,2.63
CC(C)CNCc1ccc(-c2ccc(CNC3CCN(Cc4ccccc4)CC3)cc2)cc1,0.98,4.82,5.31
CN1CCN(c2ccnc3ccc(NC(=O)Nc4cccc5c(-c6ccncc6)cccc45)cc23)CC1,-0.27,-0.42,0.32
CCCCOc1ccc(CNCCCCCCNCc2ccc(OCCCC)c3ccccc23)c2ccccc12,104,102,103
CC(C)Oc1ccc(CCCON2C(=N)N=C(N)NC2(C)C)cc1,20.8,28.2,19
CCNc1cc(C(=O)N[C@@H](Cc2ccoc2)[C@H](O)CNC(C)CCCC(C)C)cc(N2CCCCS2(=O)=O)c1 (stereo partly drawn),1.42,0.7,0.83
c1ccc(CNCc2cccc(-c3cccc(-c4nc5ccccc5[nH]4)c3)c2)cc1,4.44,5.52,3.48
COc1ccc(-c2nc3c(N)nc(N)nc3nc2C(C)C)cc1,15.6,30.7,21.4
COc1cccc(-c2cc3c(NCc4ccncc4)nccc3s2)c1,3.12,3.46,0.82
COc1cccc(CNC[C@@H](O)[C@H](Cc2ccccc2)NC(=O)c2cc3c4c(c2)c(C(C)C)cn4CCS(=O)(=O)N3C)c1,8.36,8.07,8.04
O=C(Nc1cccc(CN2CCCN(Cc3cccnc3)CC2)c1)c1cc2ccccc2s1,4.38,4.77,-1.53
CC(C)C(=O)NC(c1cccs1)c1cc(Cl)c2cccnc2c1O (stereo not drawn),1.65,1.13,-0.45
CC1CCCCN1CCCNc1nc(NCc2ccccc2)c2ccccc2n1 (stereo not drawn),23.1,31.8,10.2
Cc1cc(NC(=O)Nc2ccc3nccc(N4CCN(C)CC4)c3c2)ccc1Br,-0.1,1.48,1.15
O=C(NCCCCCN1CCC(c2c[nH]c3ccccc23)CC1)c1ccc(-c2cccnc2)cc1,1.86,0.85,1.15
N#Cc1ccc2c(c1)CCN(CCC1CCC(NC(=O)c3cc4ccccc4[nH]3)CC1)CC2 (stereo not drawn),8.94,5.71,6.21
CCOc1cc(C(=O)N[C@@H](Cc2ccccc2)[C@H](O)CNCc2cc(OC)cc(OC)c2)cc(N2CCCC2=O)c1,9.97,8.91,2.86
CC(CN(C)C)C(=O)Nc1cccc(-c2cccc(-c3nc4cc(F)ccc4[nH]3)c2)c1 (stereo not drawn),-2.1,-1.06,-3.91
COc1ccc(C(=O)CCC(=O)N(Cc2ccc(-c3ccc(CNCc4cccnc4)cn3)cc2)C2CCN(Cc3ccccc3)CC2)cc1F,3.47,1.26,3.53
c1ccc2c(c1)CN(CC1CCOCC1)CC1(CCN(Cc3c[nH]c4cnccc34)CC1)O2,0.57,1.23,0.88
O=C(NC1CCN(Cc2ccccc2)CC1)c1cc(-c2ccncc2)nc2ccc(Cl)cc12,4.96,3.26,0.14
O=C(/C=C/c1ccc(Cl)c(Cl)c1)NCCC(CN1CCC(c2c[nH]c3ccccc23)CC1)c1ccccc1 (stereo not drawn),2.74,2.22,0.88
Cc1cc(NC2CCCC2)nc(Nc2ccc(F)cc2)n1,8.81,7.56,0.46
CC(C)Nc1nc(NCCc2c[nH]cn2)nc(NCc2ccc(Cl)c(Cl)c2)n1,3.82,0.13,-0.25

SMILES,inhibition [1] [%],inhibition [2] [%],inhibition [3] [%]
CCOC(=O)NOC(C(=O)O)c1ccccc1 (stereo not drawn),2.01,-0.31,0.52
O=C(NCCN1CCOCC1)c1ccc(CNC(=O)c2ccc(O)c(-c3ccc(Cl)c(Cl)c3)c2)cc1,1.82,2.76,1.84
O=C(c1ccc(-c2ccc(-c3nc4cc(C(F)(F)F)ccc4[nH]3)s2)cc1)N1CCN(CCc2ccccc2)CC1,5.29,3.93,4.62
CC(C)(C)c1nn(-c2ccc(Cl)cc2)c2[nH]c(=O)c(CNCc3cccs3)cc12,3.3,3.24,2.34
Cc1cc(N2CCN(C3CCCCC3)CC2)nc2cccc(O)c12,-1.8,-0.66,0.33
COc1ccc2nccc(NC(=O)OC3CCC(NCc4ccc5c(n4)NC(=O)CS5)CC3)c2c1 (stereo not drawn),4.53,4.67,3.92
Cc1cc(NC(=O)CCN2CCN(c3cccc(Cl)c3Cl)CC2)ccc1N1CCN(C(C)C)CC1,-0.22,-0.39,-2.11
Cc1cc(NCCc2ccccc2)nc(NC(=N)Nc2cccc(F)c2)n1,2.17,3.28,-0.09
CC(CC1CCCCC1)NCc1ccccc1OCCC(=O)N1CCCC1C(N)=O (stereo not drawn),3.79,3.8,0.2
COc1ccc(C2C(C(=O)Nc3cc(OC)c(OC)c(OC)c3)c3cc(OC)c(OC)cc3C(=O)N2C)cc1 (stereo not drawn),1.9,1.7,2.37
CCN1CCN(c2cc(C)c3cc(NC(=O)C=Cc4cccc(OC)c4OC)ccc3n2)CC1,5.91,11.3,1.27
COc1cccc(Nc2nc(C)cc(NCc3ccc(-c4c(C)noc4C)cc3)n2)c1,14.8,13.4,3.73
NCc1ccc(CNCc2cccc(-c3cccc(-c4nc5ccccc5[nH]4)c3)c2)cc1,1.02,-3.61,3.76
CCc1ccc(NC(=O)c2cccc(CN3CCCN(CC4CCCCC4)CC3)c2)cc1,1.02,1.36,-2.12
COc1ccc2nccc([C@@H](O)CN3CCC(NC(=O)/C=C/c4ccc5cc(C)[nH]c5c4)CC3)c2c1,3.96,3.03,1.91
O=S(=O)(NCCN1CCCC1)c1cccc(-c2ccc(CNC3Cc4ccccc4C3)cc2)c1,30.3,16.9,8.14
Cc1cc(N[C@@H](CC(C)C)C(=O)NCc2cccs2)nc(NCCc2ccccc2)n1,7.7,5.79,5.49
CC1(C)N=C(N)N=C(N)N1c1ccc(Cl)cc1,5.04,4.91,4.69
CC(C)(C)c1ccc(NC(=O)c2ccc(CN3CCCN(Cc4cccc(C#N)c4)CC3)cc2)cc1,6.54,7.31,4.99
Cc1ccc(NC(=O)c2ccc3ncccc3c2)cc1OC1CCN(CCC(C)C)CC1,3.07,2.35,4.09
CC(=NNC(N)=O)C1=C(O)C(c2ccccc2)N(C2CCCCC2)C1=O (stereo not drawn),-0.44,-0.08,-0.27
COc1ccc(C2(CNCC(O)c3cccc([N+](=O)[O-])c3)CCCCC2)cc1OC (stereo not drawn),1.34,2.95,0.33
O=C(Nc1cccc(N2CCC(NCCCn3ccnc3)CC2)c1)c1cccc(C(F)(F)F)c1,0.98,-0.71,3.8
